Test results as given in PubChem BioAssay (NCATS).
Where “and” joins values, the source holds several entries; their conditions need not be identical. Identical values can stand only once. Results filed as inconclusive are left out. Calls of active or inactive are those of the source. Unless noted, calls follow the shape of the dose curve; as a rule, active = well fitted curve in the direction sought with a large enough effect; inconclusive = small, poorly fitted or top-dose-only effect, or another doubt; inactive = no such curve, though single readings can be large; an effect the other way counts as inactive or inconclusive. *1 amine or outer side, *2 acyl side, *3 side chain or, on linkers, in order; H or OH if unused. Where a SMILES comes first, the peptide text is derived from it. Bridges are numbered along the chain shown (N, C = ends). Roman numbers before positions name the chains, in order. [ ]: non-standard residue; d: D form. ξ: configuration not given here. Actinocin(9to1) = Cc1c2oc3c(C)ccc(C(=O)[*:1])c3nc-2c(C(=O)[*:2])c(N)c1=O; ξNMeV = CNC(C(=O)O)C(C)C; ξV = CC(C)C(N)C(=O)O; Sar = CNCC(=O)O

Legend:
[1] = molecular target: Tumor necrosis factor (Homo sapiens) (UniProt P01375); assay: qHTS assay to identify small molecules that stimulate Tumor Necrosis Factor-alpha (TNF-alpha) secretion (AID 651757; active = well fitted curve in the direction sought with a large enough effect in the signal ratio; the % refers to the signal ratio; also: 0% is about no effect)
Chain of Tumor necrosis factor (Homo sapiens) (P01375 whole entry, looked up): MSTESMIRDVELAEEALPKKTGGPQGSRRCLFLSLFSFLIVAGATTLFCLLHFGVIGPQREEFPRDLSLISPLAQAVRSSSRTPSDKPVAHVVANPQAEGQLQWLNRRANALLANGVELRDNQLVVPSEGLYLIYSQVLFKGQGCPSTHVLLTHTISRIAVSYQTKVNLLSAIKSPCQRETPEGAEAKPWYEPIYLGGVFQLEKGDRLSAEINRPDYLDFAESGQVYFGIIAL
In short: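 Human monocytic THP-1 cells are plated, treated with compound and held at 37 C for 17 hrs. Labeled anti-TNF-alpha antibody mixture is then added; after 3 hr at room temperature, TR-FRET signal reports secreted TNF-alpha.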

[2] = molecular target: Peroxisome proliferator-activated receptor alpha (Homo sapiens) (UniProt Q07869); assay: qHTS assay for small molecule agonists of the peroxisome proliferator-activated receptor alpha (PPARalpha) signaling pathway (AID 651778); conditions: PathHunter PPARalpha complementation, chemiluminescence, 6 h; max response: stronger effect = higher value; also: % of control where 0% means no effect
Chain of Peroxisome proliferator-activated receptor alpha (Homo sapiens) (Q07869 whole entry, looked up): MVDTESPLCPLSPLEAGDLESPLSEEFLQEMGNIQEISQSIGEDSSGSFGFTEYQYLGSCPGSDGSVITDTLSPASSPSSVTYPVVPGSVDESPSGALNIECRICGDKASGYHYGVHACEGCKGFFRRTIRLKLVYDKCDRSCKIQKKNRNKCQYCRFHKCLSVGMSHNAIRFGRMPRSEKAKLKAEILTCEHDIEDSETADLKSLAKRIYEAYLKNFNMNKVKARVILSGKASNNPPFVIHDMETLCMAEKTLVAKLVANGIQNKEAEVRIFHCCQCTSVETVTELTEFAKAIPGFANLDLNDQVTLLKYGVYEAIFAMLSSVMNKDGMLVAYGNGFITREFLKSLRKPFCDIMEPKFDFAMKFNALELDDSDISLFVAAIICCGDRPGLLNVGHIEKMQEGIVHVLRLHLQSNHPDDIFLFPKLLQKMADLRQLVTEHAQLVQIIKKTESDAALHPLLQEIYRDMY
In short: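 Chemiluminescence from complemented enzyme reported PPARalpha activation in cells after 6 hr of compound treatment at 37 C. The detection reagent was incubated for 60 min at room temperature, and compounds were scored as agonists.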

[3] = molecular target: Nuclear receptor ROR-gamma (Homo sapiens) (UniProt P51449); assay: qHTS assay for small molecule antagonists of the retinoid-related orphan receptor gamma (ROR-gamma) signaling pathway (AID 651802);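 also: CHO cells with doxycycline-induced ROR-gamma expression; % is scaled to controls: 0 for no effect and ±100 for the full control effect; nearly all actives have a fitted effect of over 60% in size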
Chain of Nuclear receptor ROR-gamma (Homo sapiens) (P51449 whole entry, looked up): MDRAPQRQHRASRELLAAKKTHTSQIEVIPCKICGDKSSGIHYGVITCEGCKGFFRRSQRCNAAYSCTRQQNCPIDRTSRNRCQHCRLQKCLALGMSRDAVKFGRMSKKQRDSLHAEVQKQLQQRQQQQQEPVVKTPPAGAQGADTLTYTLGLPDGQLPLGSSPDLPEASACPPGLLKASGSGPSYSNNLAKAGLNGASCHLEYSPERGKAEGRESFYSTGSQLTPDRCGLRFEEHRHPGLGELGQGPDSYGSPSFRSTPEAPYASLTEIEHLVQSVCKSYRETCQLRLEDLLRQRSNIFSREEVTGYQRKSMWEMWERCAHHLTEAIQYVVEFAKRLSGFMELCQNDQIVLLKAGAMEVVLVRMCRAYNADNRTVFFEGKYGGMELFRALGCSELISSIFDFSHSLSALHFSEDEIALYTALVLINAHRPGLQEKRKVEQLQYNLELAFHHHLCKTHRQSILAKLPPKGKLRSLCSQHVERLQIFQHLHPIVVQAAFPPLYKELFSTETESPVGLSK
In short: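 Steps: cells dispensed; compound or DMSO transferred by pin tool; doxycycline added to induce the ROR response element-driven luciferase; plates held 16hr at 37C; ONE-Glo added and luminescence measured.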

[4] = qHTS assay for small molecule agonists of the antioxidant response element (ARE) signaling pathway measured by Nrf2-dependant transcriptional activity (AID 720636; active = well fitted curve in the direction sought with a large enough effect in the repeat runs; an effect the other way counts as inactive or inconclusive;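 also: HepG2 cells with an ARE-driven luciferase reporter; % of control where 0% means no effect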)
In short: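 First, ARE-luc HepG2 cells attached for 6 hr at 37 C in 1% dialyzed FBS medium. Next, compound or DMSO was added and incubated 16 hr. Finally, ONE-Glo reagent was added and luminescence measured after 30 min.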

[5] = qHTS assay for small molecule antagonists of the retinoid-related orphan receptor gamma (ROR-gamma) signaling pathway - cell viability counter screen (AID 720652; active = well fitted curve in the direction sought with a large enough effect in the repeat runs; an effect the other way counts as inactive or inconclusive;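 also: CHO reporter cells with doxycycline-induced ROR-gamma expression; compound exposure lasted 16 hr before ATP read; % is scaled to controls: 0 for no effect and ±100 for the full control effect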)
In short: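 Steps: seed CHO cells bearing TET-inducible ROR and ROR response element-luciferase; rest 5 hr at 37 C; add compound, then doxycycline; incubate 16 hr; add CellTiter-Glo and read luminescence as ATP-based viability.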

[6] = qHTS assay for small molecule agonists of the antioxidant response element (ARE) signaling pathway measured by Nrf2-dependant transcriptional activity - cell viability counter screen (AID 720653; active = well fitted curve in the direction sought with a large enough effect in the repeat runs; an effect the other way counts as inactive or inconclusive; also: % is scaled to controls: 0 for no effect and ±100 for the full control effect); conditions: ARE-bla HepG2 viability, CellTiter-Glo ATP luminescence, 16 h; stronger effect = lower value
In short: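 Cytotoxicity counter screen: intracellular ATP quantified by CellTiter-Glo luminescence in the same ARE-bla HepG2 plates, after 16 h compound exposure and a 2 h beta-lactamase substrate step.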

[7] = qHTS Assay for Identifying Gametocytocidal Compounds (AID 743244); also: potency is read from the fitted curve at half-maximal effect;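 as to max response: % is scaled to controls: 0 for no effect and ±100 for the full control effect; actives lower the fluorescent signal which means gametocytes are killed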; conditions: P. falciparum 3D7 stage III-V gametocytes, alamarBlue, 72 h; max response: stronger effect = lower value
In short: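 Fluorescence at Ex 525/Em 598 nm, recorded 24 h after alamarBlue addition, reports residual metabolic activity of 3D7 gametocytes (stages III–V) following 72 h compound exposure at 37 °C, 5% CO2.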

[8] = qHTS assay for cell viability of HEK293 cells (AID 743288); conditions: ATP luminescence (CellTiter-Glo), 18 h, stronger effect = lower value; also: % is scaled to controls: 0 for no effect and ±100 for the full control effect; nearly all actives have a fitted effect of over 50% in size
In short: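 ATP luminescence (CellTiter-Glo) reports metabolically competent cell number after parental HEK293 cells, 2,000/well, were treated with DMSO-dissolved compounds for 18 h at 37 C; reagent incubation 30 min, room temperature.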

[9] = qHTS assay for cell viability of the p53RE-bla HCT-116 cell line (AID 743292); also: % is scaled to controls: 0 for no effect and ±100 for the full control effect; nearly all actives have a fitted effect of over 55% in size
In short: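 Quantitative high-throughput format: compounds in DMSO were pinned onto p53RE-bla HCT-116 cells (4,000/well) and incubated 16 h at 37 C. Total intracellular ATP, read by CellTiter-Glo luminescence, reflects viable cell number.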

[10] = qHTS assay to identify small molecules that stimulate interleukin-8 (IL-8) secretion (AID 651758; active = well fitted activation curve with a large enough effect in the signal ratio; the % refers to the signal ratio; also: 0% is about no effect)
In short: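 Secreted IL-8 measured homogeneously by TR-FRET (two labelled anti-IL-8 antibodies, 1-3 h at room temperature) after a 16 h, 37 C compound treatment of THP-1 cells at 2000 cells/well.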

[11] = qHTS assay for environmental chemicals that activate the Aryl hydrocarbon Receptor (AhR) signaling pathway (AID 651777); conditions: 1A2-DRE human hepatoma cells, luciferase, 24 h; stronger effect = higher value; also: % of control where 0% means no effect; nearly all actives have a fitted effect of over 15% in size
In short: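 AhR activation is scored as a rise in luciferase from a stable DRE–CYP1A2 promoter construct in human hepatoma cells. Treatment lasts 24 hr at 37 C; detection uses One-Glo after 30 min at room temperature.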

[12] = molecular target: Arylsulfatase A (Homo sapiens) (UniProt P15289); assay: qHTS screen for enhancers of Arylsulfatase A (ASA1): LOPAC Validation Assay (AID 720538); also: 0% is about no effect
Chain of Arylsulfatase A (Homo sapiens) (P15289 whole entry, looked up): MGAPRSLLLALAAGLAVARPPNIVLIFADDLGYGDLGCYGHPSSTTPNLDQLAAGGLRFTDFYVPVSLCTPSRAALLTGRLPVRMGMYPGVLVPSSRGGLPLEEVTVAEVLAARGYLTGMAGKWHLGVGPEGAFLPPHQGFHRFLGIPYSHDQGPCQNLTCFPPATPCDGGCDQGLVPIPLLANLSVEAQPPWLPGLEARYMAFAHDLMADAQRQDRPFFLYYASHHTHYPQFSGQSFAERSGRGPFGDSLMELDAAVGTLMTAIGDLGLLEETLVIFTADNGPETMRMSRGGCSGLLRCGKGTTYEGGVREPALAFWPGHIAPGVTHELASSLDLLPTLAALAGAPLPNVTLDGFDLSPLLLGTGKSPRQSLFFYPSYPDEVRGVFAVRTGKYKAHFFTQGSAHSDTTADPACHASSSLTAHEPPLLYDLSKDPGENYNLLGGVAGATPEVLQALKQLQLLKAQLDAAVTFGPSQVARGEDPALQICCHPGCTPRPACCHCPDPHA
In short: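 Read-out: fluorescence at Ex=525/Em=598 nm after 1N NaOH final stop. Patient fibroblasts carrying ASA-I179S had 48h compound exposure, then 14h room-temperature pNCS hydrolysis (0.5mM final) in lysis buffer. Signal increase = enhanced activity.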

[13] = qHTS for compounds that reverse cellular toxicity of Amyloid beta (A-beta) peptide in yeast: LOPAC Validation Assay (AID 720559);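 also: plate controls were DMSO for no effect and equimolar ferric chloride plus clioquinol rescue for full effect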
In short: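 OD600 growth readout after 48 hr at 30 C; A-beta-toxic yeast plus pinned compounds in medium. Normalization: DMSO = negative, equimolar FeCl3 + clioquinol = positive.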

[14] = qHTS for Activators of Parkin Expression: LOPAC Validation Assay (NLuc Reporter) (AID 720572)
In short: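 Compound effects on Parkin promoter activity were measured as NanoLuc luminescence after 24 h at 37 C. The neuronal reporter line also carried FLuc, which was read first. LOPAC compounds were tested at 7 concentrations, with normalization to DMSO (0%) and positive control (100%).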

[15] = molecular target: T1, Hexokinase-4 (Homo sapiens) + Glucokinase regulatory protein (Homo sapiens) (UniProt P35557+Q14397); assay: qHTS assay for inhibitors of recombinant human GCK-GKRP interaction: ADP-Glo assay (AID 743206);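 also: plate controls were DMSO plus enzyme for no effect and no enzyme for full effect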
T1 sequence (P35557 whole entry, looked up): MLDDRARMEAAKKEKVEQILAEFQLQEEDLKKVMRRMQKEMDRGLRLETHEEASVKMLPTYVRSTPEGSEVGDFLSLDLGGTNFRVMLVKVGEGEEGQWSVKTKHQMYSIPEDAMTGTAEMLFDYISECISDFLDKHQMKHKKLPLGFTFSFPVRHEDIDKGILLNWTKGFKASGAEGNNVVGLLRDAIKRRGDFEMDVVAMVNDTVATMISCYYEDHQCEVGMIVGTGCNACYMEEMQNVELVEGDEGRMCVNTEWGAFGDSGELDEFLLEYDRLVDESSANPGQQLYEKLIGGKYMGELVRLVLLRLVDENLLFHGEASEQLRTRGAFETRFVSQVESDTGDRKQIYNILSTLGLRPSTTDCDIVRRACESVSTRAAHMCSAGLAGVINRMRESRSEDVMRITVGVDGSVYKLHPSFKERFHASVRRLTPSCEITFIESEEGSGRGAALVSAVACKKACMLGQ
T1 sequence (Q14397 whole entry, looked up): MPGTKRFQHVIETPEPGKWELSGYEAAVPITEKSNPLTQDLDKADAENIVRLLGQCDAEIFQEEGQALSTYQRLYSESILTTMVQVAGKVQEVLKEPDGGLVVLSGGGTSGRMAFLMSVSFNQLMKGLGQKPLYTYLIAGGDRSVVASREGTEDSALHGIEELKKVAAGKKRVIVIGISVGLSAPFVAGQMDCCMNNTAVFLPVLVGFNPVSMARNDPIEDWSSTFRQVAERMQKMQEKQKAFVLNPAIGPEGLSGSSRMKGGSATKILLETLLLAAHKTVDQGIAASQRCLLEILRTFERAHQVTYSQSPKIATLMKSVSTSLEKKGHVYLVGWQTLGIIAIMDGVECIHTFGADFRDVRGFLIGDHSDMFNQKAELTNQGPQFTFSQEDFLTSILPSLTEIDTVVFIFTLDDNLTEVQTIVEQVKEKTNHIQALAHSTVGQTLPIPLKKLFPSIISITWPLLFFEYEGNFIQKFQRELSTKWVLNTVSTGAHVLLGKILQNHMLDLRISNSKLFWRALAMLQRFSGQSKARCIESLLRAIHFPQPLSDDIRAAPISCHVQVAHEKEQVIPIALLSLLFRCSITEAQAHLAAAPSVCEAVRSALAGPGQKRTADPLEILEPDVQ
In short: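 Pin-transferred compounds meet a 15 nM GST-GCK/15 nM FLAG-GKRP/2 uM S6P mix (dispense concentrations). ATP is then added to 0.4 mM final with 5 mM glucose, and the reaction runs 60 min at room temperature. ADP is quantified luminescently.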

[16] = molecular target: T1, Hexokinase-4 (Homo sapiens) + Glucokinase regulatory protein (Homo sapiens); assay: qHTS assay for inhibitors of recombinant human GCK-GKRP interaction: HTRF assay (AID 743207);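 also: 0% = DMSO with GCK present and -100% = DMSO wells lacking GCK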
In short: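 HTRF read-out (ex 320 nm; 615/665 nm emission) after 60 min RT equilibration of 5 nM GST-GCK, 5 nM FLAG-GKRP, 2 uM S6P, compound and anti-FLAG/anti-GST detection antibodies; signal normalized between DMSO wells with and without GCK.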

[17] = qHTS for small molecule inhibitors of Yes1 kinase: Counter Assay (AID 686950);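 also: no kinase present so only ADP-Glo detection of a fixed ADP amount is tested; luminescence from ADP-Glo reporting ADP in a fixed ATP and ADP mixture; 0% = DMSO wells with ATP plus ADP and -100% = ATP-only wells without ADP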
In short: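 ADP-Glo luminescence read after a 60 min room-temperature incubation of compound with an ATP/ADP mix (0.08 mM/0.02 mM) and no kinase, following a 20 min compound preincubation. Signal scaled between ATP+ADP (max) and 0.1 mM ATP-only (min) wells; Tris pH 7.5, Mg2+, DTT.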

[18] = qHTS profiling for inhibitors of Plasmodium falciparum (3D7) proliferation (AID 743322; call rule not given here;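 also: infected erythrocytes exposed to compound for 72 h before lysis; 100% = DMSO vehicle wells and 0% = 0.29 µM artemisinin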); conditions: P. falciparum 3D7 proliferation; at 28.7 µM (top of the series) unless noted
In short: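 Parasite DNA was quantified by SYBR Green I fluorescence (ex 485, em 535 nm) after overnight lysis in saponin/Triton buffer at room temperature. Cultures at 0.3% parasitemia and 2.5% hematocrit were first exposed to compound for 72 h at 37 C; signals were normalised to artemisinin (0.29 uM) and vehicle wells.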

[19] = qHTS profiling for inhibitors of Plasmodium falciparum (DD2) proliferation (AID 743323; call rule not given here); conditions: lower = more inhibition; at 28.7 µM (top of the series) unless noted
In short: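 1536-well qHTS; infected RBCs 0.3% parasitemia/2.5% Hct final; cpd 72 h 37 C 5% CO2; lysis buffer + SYBR Green I, o/n RT dark; FI 485/535; norm. to 0.29 uM artemisinin and DMSO, plate-stack corrected.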

[20] = molecular target: Tyrosine-protein kinase Yes (Homo sapiens) (UniProt P07947); assay: qHTS for small molecule inhibitors of Yes1 kinase: Primary Screen (AID 686947); also: nearly all actives have a fitted effect of over 60% in size; also: potency is read from the fitted curve at half-maximal effect
Chain of Tyrosine-protein kinase Yes (Homo sapiens) (P07947 whole entry, looked up): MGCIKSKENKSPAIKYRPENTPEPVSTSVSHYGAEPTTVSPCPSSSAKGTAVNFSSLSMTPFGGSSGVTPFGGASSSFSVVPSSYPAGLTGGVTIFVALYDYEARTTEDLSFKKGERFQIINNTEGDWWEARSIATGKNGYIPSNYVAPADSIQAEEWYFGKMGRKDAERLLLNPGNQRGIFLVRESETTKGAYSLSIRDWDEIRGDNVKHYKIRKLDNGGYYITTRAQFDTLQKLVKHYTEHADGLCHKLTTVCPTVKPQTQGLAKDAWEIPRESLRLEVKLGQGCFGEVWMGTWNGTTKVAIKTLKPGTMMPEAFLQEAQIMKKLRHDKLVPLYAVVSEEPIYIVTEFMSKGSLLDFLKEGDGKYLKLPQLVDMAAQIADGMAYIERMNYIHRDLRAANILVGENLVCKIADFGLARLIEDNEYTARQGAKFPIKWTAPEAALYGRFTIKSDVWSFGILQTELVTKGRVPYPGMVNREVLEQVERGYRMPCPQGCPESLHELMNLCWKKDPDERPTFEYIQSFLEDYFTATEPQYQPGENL
In short: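 ADP-Glo luminescence reports ADP formed by 4 nM Yes1 phosphorylating poly(E4Y) (0.3 mg/mL) with 0.1 mM ATP for 60 min at room temperature, following 20 min compound preincubation; normalised between DMSO wells with and without enzyme.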

CCOC(C)=O
inactive: outcome [1] | max response [2] 6.06% | outcome [3] | outcome [4] | outcome [5] | max response [6] 1.62% | max response [7] 12.9% | max response [8] 2.28% | outcome [9]

O=S(=O)(O)O
inactive: outcome [1] | Potency [10] | activation [11] -0.349% and 1.61% | max response [2] -1.64% and -3.82% | outcome [4] | outcome [5] | max response [6] -6.94% and 4.69% | max response [7] -4.98% | max response [8] 9.97% and -5.38% | outcome [9]

O=CCCCC=O
inactive: outcome [1] | max response [2] -1.75% | outcome [4] | max response [6] -17.7%

CN1Cc2c(N)cccc2C(c2ccccc2)C1 (stereo unspecified)
inactive: outcome [12] | outcome [13] | outcome [14] | outcome [15] | outcome [16]

CCCCCCCC(=O)O
inactive: outcome [1] | activation [11] 0.292% and -0.546% | max response [2] -0.533% and 5% | outcome [3] | outcome [4] | outcome [5] | max response [6] 3.78% and 1.59% | max response [8] -4.48% and -6.78% | outcome [9]

CCOc1cc2ncc(C#N)c(Nc3ccc(OCc4ccccn4)c(Cl)c3)c2cc1NC(=O)/C=C/CN(C)C
-0.375%: remaining parasite growth % (stronger effect = lower value) [18]
5.17%: activity, percent of control [19]
inactive: outcome [17]
active: Potency [7] 23.5 µM

NC(=O)Nc1cc(-c2ccc(CN3CCOCC3)c(F)c2)sc1C(=O)N[C@H]1CCCNC1
inactive: outcome [17]
3.88%: remaining parasite growth % (stronger effect = lower value) [18]
1.39%: activity, percent of control [19]
active: Potency [20] 0.0002 µM | Potency [7] 18.7 µM

CC(C)=O
inactive: outcome [1] | activation [11] -1.82% | max response [2] -7.67% | outcome [3] | outcome [4] | outcome [5] | max response [6] -3.47% | max response [7] -8.02% | max response [8] -4.51% | outcome [9]

CCCCC(CC)COC(=O)CC(C(=O)OCC(CC)CCCC)S(=O)(=O)O (stereo unspecified)
inactive: activation [11] 0.833% | outcome [4] | max response [6] -6.73% | max response [7] -7.18% and 8.87% | max response [8] -6.91% | outcome [9]

Cc1c2oc3c(C)ccc(C(=O)N[C@@H]4C(=O)NC(C(C)C)C(=O)N5CCC[C@H]5C(=O)N(C)CC(=O)N(C)C(C(C)C)C(=O)O[C@@H]4C)c3nc-2c(C(=O)N[C@@H]2C(=O)NC(C(C)C)C(=O)N3CCC[C@H]3C(=O)N(C)CC(=O)N(C)C(C(C)C)C(=O)O[C@@H]2C)c(N)c1=O (stereo partly specified) (I: T[ξV]P[Sar][ξNMeV] / II: T[ξV]P[Sar][ξNMeV]; ester I:1-I:C, II:1-II:C; linker I:N-II:N via Actinocin(9to1))
inactive: Potency [20] | outcome [17]
-1.83%: activity, percent of control [19]
-2.78%: remaining parasite growth % (stronger effect = lower value) [18]

CC1(C)C(C=C(Cl)Cl)C1C(=O)OCc1cccc(Oc2ccccc2)c1 (stereo unspecified)
inactive: activation [11] -0.92% and -0.145% and 0.247% | max response [2] -0.904% [middle of 4 runs] | outcome [4] | max response [6] -3.1% [middle of 4 runs] | max response [8] -9.26% [middle of 4 runs] | outcome [9]

CCC1(Cc2ccc(N)cc2)CCC(=O)NC1=O (stereo unspecified)
inactive: Potency [20] | outcome [17]
99.6% [at 57.5 µM]: remaining parasite growth % (stronger effect = lower value) [18]
97.2% [at 57.5 µM]: activity, percent of control [19]

CC[C@@H](C(=O)O)C1CC[C@H](C)C([C@@H](C)[C@H](O)[C@H](C)C(=O)[C@H](CC)C2O[C@]3(C=C[C@@H](O)[C@]4(CC[C@@](C)(C5CC[C@](O)(CC)[C@H](C)O5)O4)O3)[C@H](C)C[C@@H]2C)O1 (stereo partly specified)
-0.726%: activity, percent of control [19]
-3.05%: remaining parasite growth % (stronger effect = lower value) [18]
inactive: Potency [20] | outcome [17]

COC(=O)C1=C(C)NC(C)=C(C(=O)OCCCN2CCC(c3ccccc3)(c3ccccc3)CC2)[C@H]1c1cccc([N+](=O)[O-])c1
active: Potency [7] 14.8 µM
-1.45%: remaining parasite growth % (stronger effect = lower value) [18]
inactive: Potency [20] | outcome [17]
-0.102%: activity, percent of control [19]

O=C(O)CCC(=O)C(=O)O
inactive: outcome [1] | Potency [10] | activation [11] 0.4% | max response [2] 4.88% | outcome [3] | outcome [4] | outcome [5] | max response [6] -1.5% | max response [8] 2.53% | outcome [9]

CNC1CCN(C(Cc2cccc(-c3ccncc3)c2)C(=O)c2sc3c(F)ccc(F)c3c2Cl)CC1 (stereo unspecified)
inactive: Potency [20] | outcome [17]
0.386%: activity, percent of control [19]
0.218%: remaining parasite growth % (stronger effect = lower value) [18]

C[C@H]1C[C@H]2[C@@H]3CCC4=CC(=O)C=C[C@]4(C)[C@@]3(F)[C@@H](O)C[C@]2(C)[C@@]1(O)C(=O)CO
inactive: activation [11] -2.62% | max response [2] -0.118% | outcome [4] | max response [6] -19.2% | max response [7] -4.91% | max response [8] -14.2% | outcome [9]
